Values without a mark were called inactive. The source made the active and inactive calls. Calls follow the shape of the dose curve; as a rule, active = well fitted curve in the direction sought with a large enough effect in the repeat runs; inconclusive = weak or mixed curves; inactive = flat fitted curve, though single readings scatter.
% is scaled to controls: 0 for no effect and ±100 for the full control effect.

The nature of this assay: qHTS assay to test for compound auto fluorescence at 535 nm (green) in HEK293 cell free culture (AID 720682). The conditions noted are these: cell-free medium, green autofluorescence 485/535 nm, stronger effect = higher value; series mostly up to 91.3 µM. The text has this: U.S. Tox21 Program National Center for Advancing Translational Sciences [NCATS] NIH Chemical Genomics Center [NCGC] U.S. Environmental Protection Agency [EPA] National Institutes of Environmental Health Sciences [NIEHS] National Toxicology Program [NTP] U.S. Food and Drug Administration [FDA] Tox21 Assay Overview: Compound auto fluorescence often interferes with screening of the compound library against various biological targets and signaling pathways. Some of these compounds may have fluorophoric properties. Such properties may interfere with the assay outputs resulting in false positives and/or negatives. To decrease such complications and ensure the compound activities are relevant in terms of biological response, the Tox21 10K compound library was screened for auto fluorescence. From the fluorophores used as reporter signals in our screening assays, the auto fluorescence equivalencies of compounds against three fluorophores have been evaluated: Triamterene, Fluorescein and Rose Bengal sodium for blue, green and red fluorescence, respectively. The fluorescence intensities were measured using Excitation/Emission wavelengths at 405/460nm, 485/535nm and 540/590nm for blue, green and red labels, respectively. This assay includes the green fluorescence data.
Tox21 Assay Protocol Summary: 5 uL of culture medium (DMEM containing 10% FBS) per well was dispensed into black wall/clear bottom 1536-well plates using a Multidrop Combi Dispenser (ThermoFisher Scientific, Waltham, MA). After 23 nL compound or DMSO vehicle was transferred into assay plate by a pintool work station (Kalypsys, San Diego, CA), fluorescence intensities in the assay plates were measured by an Envision (PerkinElmer, Shelton, CT) plate reader using three labels for measuring blue, green and red fluorescence at […] 460, 535 and 590nm respectively.
On the technique in general: In qHTS, concentration-response curves come from the screen itself.
Consider `CCOCn1c(-c2ccc(Cl)cc2)c(C#N)c(Br)c1C(F)(F)F`, for which the result was inactive.

As for `Clc1ccc(C(c2ccccc2Cl)C(Cl)(Cl)Cl)cc1` (stereo not given), the result was inactive.

`C[C@]12CC[C@H]3[C@@H](CCC4=CC(=O)CC[C@@]43C)[C@@H]1CC[C@@H]2O`: the result was inactive. Regarding `CN(C)[C@@H]1C(=O)C(C(N)=O)=C(O)[C@@]2(O)C(=O)C3=C(O)c4c(O)ccc(Cl)c4[C@@](C)(O)[C@H]3C[C@@H]12`, the call was inactive.

For the compound `Cn1cc(C2=C(c3cn(C4CCN(Cc5ccccn5)CC4)c4ccccc34)C(=O)NC2=O)c2ccccc21`, the outcome was inactive.

Regarding `Cc1cc(C)cc(OP(=O)(Oc2cc(C)cc(C)c2)Oc2cc(C)cc(C)c2)c1`, the outcome was inactive.

For `N#CCCC(Br)(C#N)CBr` (stereo not given), the outcome was inactive. As to `CCN(CC)C(=S)[S-].CCN(CC)C(=S)[S-].[Zn+2]`, the outcome was inactive. Consider `CC(=O)/C=C/c1ccc2c(c1)OCO2`, for which the compound was called inactive. The same measure, in the same setting: in the case of `Cc1cc(C(F)(C(F)(F)F)C(F)(F)F)ccc1NC(=O)c1cccc(I)c1C(=O)NC(C)(C)CS(C)(=O)=O` it was “inactive”; in that of `C=CC(=O)OCCCCOC(=O)C=C`, “inactive”.

For the compound `N#CSCSC#N`, the compound was called inactive. Consider `COc1cc(N)c(Cl)cc1C(=O)NC1CN2CCC1CC2` (stereo not given), for which the outcome was inactive.

Consider `Oc1c(Cl)c(Cl)cc(Cl)c1Cl`, for which the compound was called inactive. The same measure, in the same setting: next, `CC(C)Oc1cccc(NC(=O)c2ccccc2C(F)(F)F)c1`: “inactive”.

Consider `C[C@]12CC[C@@H]3c4ccc(OC(=O)N(CCCl)CCCl)cc4CC[C@H]3[C@@H]1CC[C@@H]2O`, for which the call was inactive. Same read-out and setting: in the case of `O=C(CCl)C(Cl)Cl` it was “inactive”. For the compound `O=C(Nc1ccc2[nH]ccc2c1)c1cc2cc(F)ccc2n1Cc1cccc(F)c1`, the outcome was inactive. Same read-out and setting: in the case of `CCCCN(CCCC)C(=S)[S-].CCCCN(CCCC)C(=S)[S-].[Zn+2]` it was “inactive”.

On to `CCOC(=O)OC1=C(c2cc(C)ccc2C)C(=O)NC12CCC(OC)CC2` (stereo not given), for which the result was inactive. Same read-out and setting: next, `Clc1ccc(COC(Cn2ccnc2)c2ccc(Cl)cc2Cl)cc1` (stereo not given): “inactive”; `CC1(C)[C@H](C(=O)O[C@H](C#N)c2cccc(Oc3ccccc3)c2)[C@@H]1/C=C(\Cl)C(F)(F)F`: “inactive”; `Nc1ccccc1C(=O)Oc1ccc2ccccc2c1`: “inactive”.

For `CCc1nn(C)c(C(=O)NCc2ccc(C(C)(C)C)cc2)c1Cl`, the compound was classed as inactive. Same read-out and setting: in the case of `CC(=O)[O-].CC(=O)[O-].O.O.[Cd+2]` it was “inactive”. On the same count and under the same terms, next, `O=[N+]([O-])c1ccc2ccc3cccc4ccc1c2c34`: “inactive”. With `CN(C)C(=S)[S-].CN(C)C(=S)[S-].[Cu+2]`, the activity change is 0.0031% [at 18.6 µM].

On to `O=[N+]([O-])c1cc([N+](=O)[O-])c2ccccc2c1`, for which the compound was called inactive. The same measure, in the same setting: next, `CCN`: “inactive”.

For the compound `NNC(=O)c1ccccc1`, the compound was classed as inactive.

Regarding `O=C(CCl)Nc1ccccc1`, the result was inactive. `CN(C)C1CSSSC1`: the call was inactive.

Consider `ClC1=C(Cl)C2(Cl)C3C(Cl)C=CC3C1(Cl)C2(Cl)Cl` (stereo not given), for which the compound was called inactive. Consider `C1CCC2CCCCC2C1` (stereo not given), for which the call was inactive.

With `CC(Cc1ccc(C(C)(C)C)cc1)CN1C[C@@H](C)O[C@@H](C)C1` (stereo not given in full), the call was inactive. In the case of `ClC1=C(Cl)C2(Cl)C3C(Cl)C(Cl)CC3C1(Cl)C2(Cl)Cl` (stereo not given), the compound was called inactive. The same measure, in the same setting: in the case of `CN(C)c1ccc(N=Nc2ccccc2)cc1` it was “inactive”. On the same count and under the same terms, in the case of `Cc1cc(N=Nc2ccccc2C)ccc1N` it was “inactive”; in that of `O=c1[nH]c2ccccc2n1C1CCN(CCCC(c2ccc(F)cc2)c2ccc(F)cc2)CC1`, “inactive”; in that of `c1ccc(OCC2CO2)cc1` (stereo not given), “inactive”.
